Measurements taken from PubChem BioAssay (Tox21).
Inconclusive results are not listed. The source made the active and inactive calls. Unless noted, the call rests on the fitted dose curve; in most records, active means well fitted curve in the direction sought with a large enough effect in the repeat runs; inconclusive means weak or mixed curves; inactive means no such curve, though single readings can be large; an effect the other way counts as inactive or inconclusive.

Legend:
[1] = target: Luciferin 4-monooxygenase (Photinus pyralis) (UniProt P08659); assay: qHTS assay to identify small molecule inhibitors of firefly luciferase (AID 1224835); further: nearly all actives have a fitted effect of over 25% in size; further: potency means the concentration at half of the fitted maximal effect
Summary of the method: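 Inhibition of purified Photinus luciferase is measured by luminescence. Substrate levels (D-luciferin, ATP) sit at their KM values. Each compound is tested in a concentration series.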

[2] = qHTS assay to identify small molecule agonists of the constitutive androstane receptor (CAR) signaling pathway - cell viability counter screen (AID 1224836); further: nearly all actives have a fitted effect of over 45% in size
Summary of the method: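 23 h treatment, 37 C, 5% CO2. Cell line: HepG2 stably expressing hCAR with a CYP2B6-2.2kb construct. Co-treatment: PK11195, 0.75 uM final. Read-out: CellTiter-Fluor fluorescence intensity.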

[3] = qHTS assay to identify small molecule antagonists of the constitutive androstane receptor (CAR) signaling pathway - cell viability counter screen (AID 1224837); further: nearly all actives have a fitted effect of over 45% in size
Summary of the method: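 Multiplexed cytotoxicity read-out for the CAR antagonist screen: double-stable HepG2-CYP2B6-hCAR cells co-treated with 50 nM CITCO (final) and compound over 15 concentrations, incubated 23 hr, then assessed by CellTiter-Fluor fluorescence.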

[4] = target: Nuclear receptor subfamily 1 group I member 3 (Homo sapiens) (UniProt Q14994); assay: qHTS assay to identify small molecule antagonists of the constitutive androstane receptor (CAR) signaling pathway (AID 1224838); further: nearly all actives have a fitted effect of over 40% in size
Summary of the method: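 Compounds were titrated across 15 concentrations onto HepG2 cells double-stably expressing hCAR and a CYP2B6-2.2kb reporter, together with 50 nM CITCO (final). After 24 h at 37 C, luciferase activity was measured by luminescence.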

[5] = target: Nuclear receptor subfamily 1 group I member 3 (Homo sapiens) (UniProt Q14994); assay: qHTS assay to identify small molecule agonists of the constitutive androstane receptor (CAR) signaling pathway (AID 1224839); further: nearly all actives have a fitted effect of over 15% in size; further: potency means the concentration at half of the fitted maximal effect;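 on activation: HepG2 cells stably carrying human CAR and a CYP2B6 luciferase reporter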
Summary of the method: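 Compounds tested at 15 concentrations on HepG2 cells stably harbouring hCAR and CYP2B6-2.2kb reporter constructs, co-treated with PK11195 (0.75 uM final), 24 h at 37 C; luminescent reporter signal quantified.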

[6] = qHTS assay to identify small molecule antagonists of the estrogen related receptor signaling pathway with the pleiotropic PPARgamma coactivator (PGC) from Tox21 10K library - cell viability counter screen (AID 1224840; active means well fitted cell-killing curve with a large enough effect in the repeat runs, not every such curve was filed as active; further: nearly all actives have a fitted effect of over 40% in size)
Summary of the method: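 Step one, plate 2,000 PGC/ERR cells per well; step two, incubate 6 h at 37 C/5% CO2; step three, pin-transfer compounds; step four, incubate 17.5 h; step five, add CellTiter-Fluor and read fluorescence after 30 min.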

[7] = qHTS assay to identify small molecule agonists of the hypoxia (HIF-1) signaling pathway - cell viability counter screen (AID 1224844; calls by dose curve; further: nearly all actives have a fitted effect of over 50% in size)
Summary of the method: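 Tox21 10K compounds were added to HRE-bla ME-180 cells (0.5% dialyzed FBS) and incubated 17 hrs at 37C; ATP-based CellTiter-Glo luminescence then reported cell viability in the same wells.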

[8] = qHTS assay to identify small molecule agonists of H2AX (AID 1224845; active means well fitted activation curve with a large enough effect in the signal ratio in the repeat runs, not every such curve was filed as active; the % refers to the signal ratio)
Summary of the method: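 Phospho-H2AX Ser139 measured by HTRF (ex 320 nm; em 665 and 620 nm) after 24 hr antibody incubation. Compounds, 15 concentrations, 0.76% DMSO, were applied to CHO-K1 cells for 3hr at 37C before lysis.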

[9] = qHTS assay to identify small molecule agonists of the hypoxia (HIF-1) signaling pathway (AID 1224846; active means well fitted activation curve with a large enough effect in the signal ratio in the repeat runs, not every such curve was filed as active; the % refers to the signal ratio)
Summary of the method: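 Steps: seed ME-180 HRE-bla cells (2,000/well, 0.5% dialyzed FBS); incubate 5 hrs at 37C; pin-transfer compounds or DMSO; incubate 17 hrs; add LiveBLAzer B/G substrate CCF4-AM; measure reporter activation by FRET.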

[10] = qHTS assay to identify small molecule agonists of H2AX - cell viability counter screen (AID 1224847; calls by dose curve; further: top concentration of the series differs between compounds; nearly all actives have a fitted effect of over 30% in size)
Summary of the method: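 Compounds tested at 15 concentrations were incubated 3 hr at 37C with wild-type CHO-K1 cells; cellular ATP-based luminescence (CellTiter-Glo) indicated viability.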

[11] = qHTS RealTime-Glo MT Cell Viability Assay in HepG2 cells - 24 hour (AID 1224867); further: nearly all actives have a fitted effect of over 50% in size
Summary of the method: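 Cells + NanoLuc/prosubstrate dispensed (600 cells/well) → 5 h at 37 C/5% CO2 → compounds in DMSO transferred → 40 h incubation at 37 C, luminescence read at 0, 8, 16, 24, 32, 40 h.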

[12] = qHTS RealTime-Glo MT Cell Viability Assay in HEK293 cells - 32 hour (AID 1224868); further: top concentration of the series differs between compounds; nearly all actives have a fitted effect of over 50% in size
Summary of the method: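 Tox21 10K qHTS, HEK293, 600 cells/well, RealTime-Glo reagent co-dispensed with cells; 5 h preincubation, compound by pintool, 37 C, luminescence at 0–40 h.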

[13] = A CellTox Green Cytotoxicity Assay to monitor cytotoxicity in HEK293 cells - 0 hour (AID 1224869); further: nearly all actives have a fitted effect of over 50% in size
Summary of the method: (§1)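 Cytotoxicity was tracked continuously in HEK293 cells by a DNA-binding dye excluded from viable cells. Compounds were transferred in DMSO 5 h after seeding; fluorescence was recorded at intervals up to 40 h.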

[14] = qHTS RealTime-Glo MT Cell Viability Assay in HepG2 cells - 40 hour (AID 1224870); further: nearly all actives have a fitted effect of over 50% in size
Summary of the method: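 Real-time viability: cells seeded at 600 per well together with NanoLuc and cell-permeant prosubstrate, compounds added after 5 h incubation. Luminescence tracked at 0, 8, 16, 24, 32 and 40 h of exposure.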

[15] = A CellTox Green Cytotoxicity Assay to monitor cytotoxicity in HEK293 cells - 40 hour (AID 1224871); further: nearly all actives have a fitted effect of over 45% in size
Summary of the method: as §1

[16] = target: Thyrotropin receptor (Homo sapiens) (UniProt P16473); assay: qHTS assay to identify small molecule agonists of the thyroid stimulating hormone receptor (TSHR) signaling pathway (AID 1224843; calls by dose curve; further: nearly all actives have a fitted effect of over 45% in size)
Summary of the method: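 Screening of the Tox21 10K collection used HEK293 cells engineered with TSHR at 800 cells per well. After a 30-min room-temperature compound exposure, HTRF cAMP reagents were added and fluorescence recorded 1 h later.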

[17] = qHTS assay to identify small molecule agonists of the estrogen related receptor signaling pathway with the pleiotropic PPARgamma coactivator (PGC) from Tox21 10K library (AID 1224842); further: nearly all actives have a fitted effect of over 15% in size
Summary of the method: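 Luminescence from One-Glo (30 min, room temperature) measured after PGC/ERR cells had 18 h at 37 C with pinned compound (23 nL in DMSO). Cells had been seeded at 2,000 per well and pre-incubated 6 h.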

[18] = qHTS assay to identify small molecule agonists of the estrogen related receptor (ERR) signaling pathway from Tox21 library (AID 1224849; calls by dose curve; further: nearly all actives have a fitted effect of over 15% in size); conditions: ERR reporter cell line, ONE-Glo luciferase, 18 h; at 92.4 µM (top of the series) unless noted
Summary of the method: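 Agonist signal is luciferase luminescence from an ERR reporter cell line treated 18 h at 37 C with DMSO-dissolved compounds, read 30 min after ONE-Glo addition at room temperature.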

[19] = qHTS assay to identify small molecule antagonists of the estrogen related receptor signaling pathway with the pleiotropic PPARgamma coactivator (PGC) from Tox21 10K library (AID 1224841; call rule not given here)
Summary of the method: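 Antagonism in this quantitative HTS is taken from loss of luciferase signal in PGC/ERR cells. Cells (2,000/well) are treated with compounds in DMSO after a 6 h settling period and read by One-Glo luminescence after 18 h.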

[20] = qHTS assay to identify small molecule antagonists of the estrogen related receptor (ERR) signaling pathway from Tox21 library (AID 1224848); further: nearly all actives have a fitted effect of over 50% in size
Summary of the method: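 Antagonist-mode screen of the Tox21 10K library in an NTP-provided ERR reporter cell line; 18 h compound exposure at 37 C, luminescence measured with ONE-Glo.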
On the % scale 0 is the no-effect control and ±100 the full control effect.

Chain of Thyrotropin receptor (Homo sapiens) (P16473 whole entry, looked up): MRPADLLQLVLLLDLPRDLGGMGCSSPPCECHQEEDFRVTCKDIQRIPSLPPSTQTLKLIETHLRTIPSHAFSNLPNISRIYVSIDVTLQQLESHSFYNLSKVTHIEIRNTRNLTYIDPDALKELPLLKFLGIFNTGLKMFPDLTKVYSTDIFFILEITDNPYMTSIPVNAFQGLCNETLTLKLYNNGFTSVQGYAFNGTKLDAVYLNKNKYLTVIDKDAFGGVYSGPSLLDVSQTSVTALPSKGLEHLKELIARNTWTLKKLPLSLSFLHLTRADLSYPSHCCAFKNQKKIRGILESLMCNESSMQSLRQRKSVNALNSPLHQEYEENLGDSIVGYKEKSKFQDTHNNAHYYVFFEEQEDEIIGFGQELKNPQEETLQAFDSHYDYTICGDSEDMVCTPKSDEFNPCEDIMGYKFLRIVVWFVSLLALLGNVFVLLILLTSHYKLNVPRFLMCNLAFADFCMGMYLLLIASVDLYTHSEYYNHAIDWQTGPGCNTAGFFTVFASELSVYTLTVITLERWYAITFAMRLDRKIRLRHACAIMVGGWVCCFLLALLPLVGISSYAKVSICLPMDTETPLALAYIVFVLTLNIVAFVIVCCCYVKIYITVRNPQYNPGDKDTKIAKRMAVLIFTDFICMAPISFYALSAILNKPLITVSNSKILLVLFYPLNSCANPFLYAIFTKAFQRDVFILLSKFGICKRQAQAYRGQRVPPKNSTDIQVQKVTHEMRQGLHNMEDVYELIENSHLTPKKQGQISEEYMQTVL
Chain of Luciferin 4-monooxygenase (Photinus pyralis) (P08659 whole entry, looked up): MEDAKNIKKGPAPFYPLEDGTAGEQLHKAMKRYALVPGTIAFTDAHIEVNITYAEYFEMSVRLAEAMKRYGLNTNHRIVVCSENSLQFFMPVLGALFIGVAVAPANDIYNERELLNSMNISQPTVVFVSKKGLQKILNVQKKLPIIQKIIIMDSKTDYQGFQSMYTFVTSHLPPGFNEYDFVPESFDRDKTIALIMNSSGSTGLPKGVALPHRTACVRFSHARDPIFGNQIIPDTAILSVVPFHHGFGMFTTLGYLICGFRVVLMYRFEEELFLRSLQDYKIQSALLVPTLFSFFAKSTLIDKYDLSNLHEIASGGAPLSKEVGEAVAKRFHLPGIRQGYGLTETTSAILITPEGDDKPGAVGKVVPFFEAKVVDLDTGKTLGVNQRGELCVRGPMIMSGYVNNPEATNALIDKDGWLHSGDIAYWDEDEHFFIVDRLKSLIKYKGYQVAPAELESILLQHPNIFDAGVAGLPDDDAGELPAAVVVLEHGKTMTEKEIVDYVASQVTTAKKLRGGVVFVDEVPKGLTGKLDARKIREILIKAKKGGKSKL
Chain of Nuclear receptor subfamily 1 group I member 3 (Homo sapiens) (Q14994 whole entry, looked up): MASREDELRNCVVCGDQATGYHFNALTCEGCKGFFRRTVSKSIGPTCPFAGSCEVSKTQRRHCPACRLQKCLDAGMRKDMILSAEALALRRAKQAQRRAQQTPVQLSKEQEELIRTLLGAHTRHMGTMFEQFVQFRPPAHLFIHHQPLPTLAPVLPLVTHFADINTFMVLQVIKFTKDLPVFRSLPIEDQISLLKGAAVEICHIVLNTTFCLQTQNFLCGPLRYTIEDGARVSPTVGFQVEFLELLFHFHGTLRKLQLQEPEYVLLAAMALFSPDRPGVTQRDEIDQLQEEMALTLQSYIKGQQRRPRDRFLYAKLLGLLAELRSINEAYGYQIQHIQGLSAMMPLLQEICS

CC(C)CCCCCOC(=O)CS
inactive: Potency [1] | Potency [2] | Potency [3] | Potency [4] | Potency [5] | Potency [6] | Potency [7] | Potency [8] | outcome [9] | Potency [10] | outcome [11] | Potency [12] | Potency [13] | Potency [14]

O=C(O)c1ccc2c(c1)nc(C(=O)NC1CCN(C3CC3)CC1)n2Cc1cc(-c2ccc(Cl)s2)on1
inactive: activity change, negative = inhibition [1] -1.8% [at 23.6 µM] | viability change, negative = cytotoxic [2] 0.0204% [at 19 µM] | activity change, negative = cytotoxicity [3] 10.8% [at 19 µM] | activity, negative = inhibition [4] 19.9% [at 19 µM] | activation [5] -1.53% [at 19 µM] | viability change, negative = cytotoxic [6] -11.5% [at 19 µM] | activity change, negative = cytotoxicity [10] -8.48% [at 31.6 µM] | activity change, negative = cytotoxic [12] -0.224% [at 15.8 µM] | cytotoxicity [13] -5.57% [at 15.8 µM] | activity change, negative = cytotoxic [14] -1.55% [at 15.8 µM] | cytotoxicity increase [15] -0.224% [at 15.8 µM]

CCCOC(C)=O
inactive: Potency [1] | Potency [2] | Potency [3] | Potency [4] | Potency [5] | Potency [16] | outcome [9] | Potency [10] | outcome [11] | Potency [12] | Potency [13] | Potency [14] | Potency [15]

O=S(=O)(O)c1cc(Cl)c(Cl)cc1Cl
inactive: Potency [1] | Potency [2] | Potency [3] | Potency [4] | Potency [5] | Potency [6] | Potency [16] | Potency [8] | outcome [9] | Potency [10] | outcome [11] | Potency [12] | Potency [13] | Potency [14] | Potency [15]

CCOc1ccc2c(c1)C(C)CC(C)(C)N2 (stereo not drawn)
inactive: Potency [2] | Potency [3] | Potency [4] | Potency [16] | outcome [9] | outcome [11] | Potency [12] | Potency [13] | Potency [14]
active: Potency [1] 31.7 µM | Potency [5] 27.3 µM

CC(C)Cc1nccs1
inactive: Potency [1] | Potency [2] | Potency [3] | Potency [4] | Potency [5] | Potency [6] | Potency [7] | Potency [8] | outcome [9] | Potency [10] | outcome [11] | Potency [12] | Potency [13] | Potency [14] | Potency [15]

C(/C=C/C=C/Nc1ccccc1)=Nc1ccccc1
inactive: Potency [1] | Potency [2] | Potency [3] | Potency [4] | Potency [5] | Potency [6] | Potency [7] | outcome [9] | Potency [10] | Potency [12] | Potency [13] | Potency [14] | Potency [15]

Cc1ccc2ccccc2c1[N+](=O)[O-]
inactive: Potency [1] | Potency [2] | Potency [3] | Potency [4] | Potency [5] | Potency [6] | Potency [7] | Potency [10] | outcome [11] | Potency [12] | Potency [13] | Potency [14] | Potency [15]

CCC(C(=O)O)c1ccc(N2Cc3ccccc3C2=O)cc1 (stereo not drawn)
inactive: Potency [2] | Potency [3] | Potency [4] | Potency [6] | Potency [7] | Potency [8] | outcome [9] | Potency [10] | outcome [11] | Potency [12] | Potency [13] | Potency [14] | Potency [15]
active: Potency [1] 9.77 µM | Potency [5] 5.96 µM

O=C(OCCN1CCOCC1)c1cccnc1Nc1cccc(C(F)(F)F)c1
inactive: Potency [1] | Potency [2] | Potency [3] | Potency [4] | Potency [5] | Potency [16] | Potency [7] | Potency [8] | Potency [10] | outcome [11] | Potency [13] | Potency [14] | Potency [15]

CCCCCCCCNC
inactive: Potency [1] | Potency [2] | Potency [3] | Potency [4] | Potency [5] | Potency [6] | Potency [7] | outcome [9] | Potency [10] | Potency [12] | Potency [13] | Potency [14]

CC(C)(C)N
inactive: Potency [1] | Potency [2] | Potency [3] | Potency [4] | Potency [5] | Potency [16] | Potency [7] | Potency [8] | Potency [10] | outcome [11] | Potency [13] | Potency [14]

N#Cc1ccc(CC(=O)c2cccc(C(F)(F)F)c2)cc1
inactive: Potency [1] | Potency [2] | Potency [3] | Potency [4] | Potency [6] | Potency [17] | Potency [7] | Potency [8] | outcome [9] | activity change, positive = activation [18] -29.1% | outcome [11] | Potency [13] | Potency [15]

OCCc1ccncc1
inactive: Potency [1] | Potency [2] | Potency [3] | Potency [6] | Potency [19] | Potency [17] | Potency [16] | Potency [7] | Potency [8] | outcome [9] | Potency [10] | Potency [20] | activity change, positive = activation [18] 1.06% | outcome [11] | Potency [13] | Potency [14] | Potency [15]

O=P(c1ccccc1)(c1ccccc1)c1ccccc1
inactive: Potency [1] | Potency [2] | Potency [3] | Potency [4] | Potency [7] | Potency [8] | Potency [10] | outcome [11] | Potency [13] | Potency [14]

CNc1ccccc1
inactive: Potency [1] | Potency [2] | Potency [3] | Potency [6] | Potency [19] | Potency [17] | Potency [7] | outcome [9] | Potency [10] | Potency [20] | outcome [11] | Potency [13] | Potency [14] | Potency [15]

OCCOc1cccc(OCCO)c1
inactive: Potency [1] | Potency [2] | Potency [3] | Potency [4] | Potency [19] | Potency [17] | Potency [7] | Potency [8] | outcome [9] | Potency [10] | Potency [20] | activity change, positive = activation [18] 0.271% | outcome [11] | Potency [12] | Potency [13] | Potency [14] | Potency [15]
